PubChem BioAssay (NCI)
The panel holds about 83,000 compounds, 20% with a hit somewhere; the sample as a whole holds those more often.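 Single-dose data. Exposure time 48 hours. Values below 10 considered active.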 Active and inactive are the calls of the source.

Assays:
Assay in all cases: NCI-60 one-dose screen, 48 h (100 = growth as untreated, 0 = no growth, -100 = all killed)
Conditions in all cases: 10 µM unless noted
[1] = test system: DU-145 prostate
[2] = test system: K-562 leukemia
[3] = test system: MDA-MB-231 breast
[4] = test system: RXF 393 renal
[5] = test system: SF-268 CNS
[6] = test system: SF-295 CNS
[7] = test system: SF-539 CNS
[8] = test system: UACC-257 melanoma
[9] = test system: M14 melanoma
[10] = test system: MALME-3M melanoma

Measured: growth

O=C1C(Cl)=C(NCCCN2CCOCC2)C(=O)c2ccccc21
inactive: [1] 126% | [2] 60.3% | [3] 97.3% | [4] 108% | [5] 106% | [6] 109% | [7] 125% | [8] 73.3% | [9] 101%

Cc1ccc(S(=O)(=O)N2C/C(=C\c3cc(F)cc(F)c3)C(=O)/C(=C/c3cc(F)cc(F)c3)C2)cc1
active: [1] -61.3% | [2] 2.14% | [10] -62.9% | [3] -29.7% | [5] -40.6% | [7] -39.6% | [9] -50.1%

COc1ccc(CSc2nc3cc(OC)c(OC)cc3c(=O)n2-c2ccc(Cl)cc2)cc1
inactive: [1] 109% | [2] 93% | [10] 107% | [3] 99.9% | [5] 101% | [7] 95.9% | [9] 106%

COc1c(Cl)ccc2c(-c3nc4cc(Cl)c(F)cc4s3)cc(=O)oc12
inactive: [1] 97.1% | [2] 64.9% | [3] 65% | [4] 92.3% | [5] 29.5% | [6] 97.7% | [7] 90% | [8] 91.6% | [9] 95.5%

Clc1ccc(Nc2ccnc(N3CCN(c4ccnc5cc(Cl)ccc45)CC3)n2)cc1
inactive: [1] 78.2% | [2] 15.7% | [3] 33.8% | [4] 62.6% | [5] 57.3% | [6] 18.8% | [7] 62.2% | [8] 81.7% | [9] 33.7%

CCC12CCC3c4ccc(O)cc4CCC3C1CC(O)C2O (stereo not drawn)
inactive: [1] 103% | [2] 23.7% | [10] 70.1% | [4] 98.6% | [5] 103% | [6] 58.1% | [7] 80.6% | [8] 67.4% | [9] 55%

Oc1ccc2ccccc2c1C1NN=C(c2ccccc2)S1 (stereo not drawn)
active: [6] -8.68% | [8] -6.81% | [9] -8.91%
inactive: [1] 21.1% | [2] 18.6% | [3] 38.7% | [4] 67% | [5] 20.9% | [7] 12%

O=c1nc(NO)[nH]c(=O)n1Cc1ccc(F)cc1
inactive: [1] 114% | [2] 98.1% | [10] 103% | [3] 122% | [5] 104% | [7] 102% | [9] 107%

CCN(c1ccc(C(=O)N2CCN(c3ccccc3)CC2)cc1)S(C)(=O)=O
inactive: [1] 108% | [2] 96.4% | [10] 94.2% | [3] 119% | [5] 98.7% | [7] 103% | [9] 104%

COc1cccc(OC)c1OC(=O)c1ccccc1
inactive: [1] 119% | [2] 105% | [10] 106% | [4] 109% | [5] 111% | [6] 79.5% | [7] 99.1% | [8] 99.5% | [9] 109%

Clc1nc(-c2ccccn2)nc2sc3c(c12)CCCCCC3
inactive: [1] 22.6% | [2] 79.8% | [10] 94.2% | [3] 117% | [5] 94.6% | [7] 97.3% | [9] 86.8%

Cn1c2ccccc2c2nn(C(=O)c3ccccc3)c(=O)nc21
inactive: [1] 118% | [2] 112% | [3] 120% | [4] 101% | [5] 111% | [6] 98.2% | [7] 106% | [8] 118% | [9] 104%

Cn1c2ccccc2c2nn(Cc3ccccc3)c(=O)nc21
inactive: [1] 113% | [2] 109% | [3] 103% | [4] 103% | [5] 103% | [6] 97.4% | [7] 99.7% | [8] 101% | [9] 104%

COc1ccc(/C=C(\C#N)c2ccc(OC)cc2)cc1
inactive: [1] 72.3% | [2] 20.1% | [3] 72.8% | [4] 65.3% | [5] 78.4% | [6] 47% | [7] 79.7% | [8] 83.8% | [9] 61.9%

C=C(C)COC(=O)c1ccccc1C(=O)OCC1(C)CO1 (stereo not drawn)
inactive: [1] 104% | [2] 110% | [3] 103% | [4] 117% | [5] 93.6% | [6] 91.9% | [7] 101% | [8] 101% | [9] 96.5%

NC(=O)c1cc(I)ccc1NC(=O)COc1ccc(Cl)cc1Cl
inactive: [1] 111% | [2] 31.5% | [3] 107% | [4] 99.3% | [5] 97.5% | [6] 90.2% | [7] 97% | [8] 89.6% | [9] 81.5%

Cc1ccc(S(=O)(=O)N(c2ccc(Cl)cc2)c2ccc(Br)cc2C(=O)O)cc1
inactive: [1] 117% | [2] 107% | [3] 119% | [4] 100% | [5] 111% | [6] 112% | [7] 102% | [8] 101% | [9] 117%

Cc1ccc(C(=O)Nc2ccccc2N)cc1
inactive: [1] 73.5% | [2] 62.5% | [3] 69.7% | [4] 84.6% | [5] 69.6% | [6] 62.5% | [7] 68.1% | [8] 68% | [9] 77.5%

CC(=O)c1cc(C)c(OC(=O)c2ccccc2)c(C)c1
inactive: [1] 102% | [2] 85.7% | [3] 94.6% | [4] 98.9% | [5] 107% | [6] 107% | [7] 100% | [9] 105%

COc1ccc(NC(=O)COc2ccccc2)c(C(N)=O)c1
active: [2] 9.36% | [4] 2.95% | [7] -46.8% | [9] 3.47%
inactive: [1] 23% | [3] 44.1% | [5] 50.7% | [6] 13.3% | [8] 61.7%

CCN1CCN(C(=S)SCC(=O)Nc2nc3ccc(OC)cc3s2)CC1
inactive: [1] 106% | [2] 91.8% | [3] 98% | [4] 92.5% | [5] 92.5% | [6] 121% | [7] 109% | [8] 117% | [9] 112%

COc1ccc(Nc2nc(NCCNc3ccnc4cc(Cl)ccc34)nc(N3CCOCC3)n2)cc1
inactive: [1] 67.7% | [3] 25.2% | [5] 58.3% | [7] 38.1% | [9] 19.9%
active: [2] 6.77% | [10] -80.2%

NC(=S)N/N=C1\c2ccccc2-c2c(F)c(F)c(F)c(F)c21
inactive: [1] 81.7% | [10] 73.6% | [4] 123% | [5] 85.3% | [6] 99.5% | [7] 96.1% | [8] 23.1% | [9] 70.2%
active: [2] 9.46%

O=C(Nc1ccccc1O)c1ccc(NS(=O)(=O)c2cccc3cccnc23)cc1
inactive: [1] 49.1% | [2] 23.8% | [3] 64% | [4] 69.8% | [5] 44% | [6] 62.9% | [7] 41.4% | [8] 26.8% | [9] 41.1%

COC(=O)/C=C1/CCC2C3CCC4=CC(=O)C(Br)CC4(C)C3C(=O)CC12C (stereo not drawn)
inactive: [1] 75% | [2] 48.9% | [3] 78% | [4] 59.9% | [5] 95.6% | [6] 95.4% | [7] 97.4% | [9] 59.9%

Oc1ccccc1/C=N/Nc1nc2ccccc2s1
inactive: [1] 48% | [2] 41% | [3] 37.7% | [4] 86.3% | [5] 32.3% | [6] 27.9% | [7] 44.6% | [8] 58.7% | [9] 56.6%

N#CCCN1CCN(CCC#N)C1=S
inactive: [1] 110% | [2] 109% | [3] 99.6% | [4] 124% | [5] 99.4% | [6] 93.3% | [7] 101% | [8] 99.8% | [9] 96.6%

O=c1[nH]c(=S)[nH]c(=O)n1Cc1cccc2ccccc12
inactive: [1] 116% | [2] 90.1% | [10] 97.3% | [3] 106% | [5] 107% | [6] 77.4% | [7] 103% | [9] 104%

CSc1nnc(-c2sc3nnc(-c4ccccc4)c(-c4ccccc4)c3c2O)o1
inactive: [1] 84.7% | [3] 90.4% | [4] 82.6% | [5] 80.6% | [6] 40.8% | [7] 84.6% | [8] 91.6% | [9] 73%

NC(=O)c1cc(Cl)ccc1NC(=O)COc1ccccc1
inactive: [1] 60.4% | [2] 18.1% | [3] 77.4% | [4] 55% | [5] 66.2% | [7] 18.2% | [8] 84.4% | [9] 28.2%
